Among the data in PubChem BioAssay are composite z-score, z-score and composite Z-score values, retold here.

Test [1] has as its system Human papillomavirus type 1a protein E7 (residues 44-93). Kind of test: small molecules binding HPV E7 44-93 – biochemical, small-molecule microarray, residues 44-93, 635 nm fluorescence, primary screen (AID 1108).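 Note: E7 fragment applied at 1 µg/mL in TBST for 1 h at 4 C; score combines spot fluorescence with its signal to noise ratio.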 Conditions: fluorescence 635 nm, higher = more signal.
Test [2] in a line: hepatitis C replication reporter changes, two-sided – Huh7 cells, luciferase reporter, HCV replication inhibitor project, primary screen (AID 1109).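 Note: huh7 hepatoma cells harbouring a luciferase neomycin HCV replicon reporter; luciferase luminescence as measure of HCV replicon replication; test concentration not given here.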 To be noted: Huh7 HCV replicon luciferase reporter, 48 h; higher = more signal.
For test [3], the target named is Left-right determination factor 2 (Homo sapiens) (UniProt O00292). The test can be described thus: small molecules binding LEFTY2 protein – biochemical, small-molecule microarray, 635 nm fluorescence scan, primary screen (AID 1110). To be noted: higher = more signal.
Sequence of Left-right determination factor 2 (Homo sapiens) (O00292 whole entry, looked up): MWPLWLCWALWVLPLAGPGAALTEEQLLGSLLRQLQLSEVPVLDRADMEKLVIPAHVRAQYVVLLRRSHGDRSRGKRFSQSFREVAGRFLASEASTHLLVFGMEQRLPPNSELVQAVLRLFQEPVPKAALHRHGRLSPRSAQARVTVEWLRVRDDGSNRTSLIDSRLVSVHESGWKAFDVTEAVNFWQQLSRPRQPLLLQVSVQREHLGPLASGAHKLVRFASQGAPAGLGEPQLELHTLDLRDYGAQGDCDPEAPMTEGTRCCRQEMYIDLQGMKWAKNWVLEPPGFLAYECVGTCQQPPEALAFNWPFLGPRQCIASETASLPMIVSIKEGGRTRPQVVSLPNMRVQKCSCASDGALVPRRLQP
Test [4] addresses Calmodulin-1 (Homo sapiens) (UniProt P0DP23). The test can be described thus: small molecules binding calmodulin-1 with EGTA – biochemical, small-molecule microarray, Cy5-labelled CALM1, profiling panel (AID 1111).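 Note: labelled calmodulin applied in Tris saline Tween buffer holding calcium plus EGTA and DTT.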 Conditions: Cy5-CALM1 binding fluorescence, higher = more signal.
Test [5] shares this target. The test can be described thus: small molecules binding Ca-loaded calmodulin-1 – biochemical, small-molecule microarray, Cy5-labelled CALM1, plus calcium, artefact control for SMM control-protein annotation, profiling panel (AID 1112).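 Note: score merges spot fluorescence with signal to noise from triplicate slides.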 To be noted: Cy5-CALM1 binding fluorescence, higher = more signal.
The nature of test [6]: probe aWnt5a binding to arrayed compounds – biochemical, biotinylated probe, 635/667 nm fluorescence, primary screen (AID 1113).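 Note: score merges 667 nm fluorescence intensity with signal-to-noise per printed feature.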 Conditions: small-molecule microarray, higher = more signal.
Test [7] in a line: probe aShh binding to arrayed compounds – biochemical, biotinylated probe, 635/667 nm fluorescence, primary screen (AID 1114).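 Note: probe is biotin-labelled aShh protein from a stem cell growth factor screen; measures binding of labelled protein to compounds printed on the slide; score merges feature fluorescence at 667 nm with signal-to-noise.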 To be noted: small-molecule microarray, higher = more signal.
Test [8] can be described thus: probe aNog binding to arrayed compounds – biochemical, biotinylated probe, 635/667 nm fluorescence, primary screen (AID 1115).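 Note: probe is biotinylated aNog protein used at 0.15 µg/mL for 1 h at 4 C; z-score combines 667 nm fluorescence of each spot with its signal to noise.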 Conditions: small-molecule microarray, higher = more signal.
For test [9], the target named is Torsin-1A-interacting protein 1 (Homo sapiens) (UniProt Q5JTV8). Kind of test: compound microarray binding of lysate hLAP1 – cell lysate, small-molecule microarray, COS7 lysate, 635/667 nm fluorescence, primary screen (AID 1116). Conditions: 635 nm fluorescence, higher = more signal.
Sequence of Torsin-1A-interacting protein 1 (Homo sapiens) (Q5JTV8 whole entry, looked up): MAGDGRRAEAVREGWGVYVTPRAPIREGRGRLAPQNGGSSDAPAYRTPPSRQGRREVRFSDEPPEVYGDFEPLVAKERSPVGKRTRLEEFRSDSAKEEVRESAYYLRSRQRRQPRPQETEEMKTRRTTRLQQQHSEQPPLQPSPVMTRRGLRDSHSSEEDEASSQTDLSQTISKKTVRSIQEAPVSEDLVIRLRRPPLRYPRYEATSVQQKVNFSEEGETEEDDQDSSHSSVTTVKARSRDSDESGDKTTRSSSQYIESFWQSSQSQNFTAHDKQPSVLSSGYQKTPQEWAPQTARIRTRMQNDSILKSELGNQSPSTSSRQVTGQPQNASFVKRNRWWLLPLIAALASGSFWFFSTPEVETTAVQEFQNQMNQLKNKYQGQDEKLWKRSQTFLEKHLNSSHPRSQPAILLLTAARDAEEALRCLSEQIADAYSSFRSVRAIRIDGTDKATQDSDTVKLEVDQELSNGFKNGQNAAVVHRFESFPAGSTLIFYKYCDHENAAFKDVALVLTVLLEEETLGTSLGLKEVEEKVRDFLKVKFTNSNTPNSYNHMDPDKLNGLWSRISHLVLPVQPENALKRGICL
For test [10], the target named is Alpha-bungarotoxin (Bungarus multicinctus) (UniProt P60615). Kind of test: compounds binding labelled alpha-BTX control protein – biochemical, small-molecule microarray, Alexa647 label, 635/667 nm fluorescence, artefact control for SMM control protein annotation, profiling panel (AID 1117). Conditions: alpha-BTX-A647 binding fluorescence, higher = more signal.
Sequence of Alpha-bungarotoxin (Bungarus multicinctus) (P60615 whole entry, looked up): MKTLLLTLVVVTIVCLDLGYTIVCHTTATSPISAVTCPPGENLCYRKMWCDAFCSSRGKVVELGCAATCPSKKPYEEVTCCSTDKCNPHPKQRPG
The target in test [11] is Albumin (Bos taurus) (UniProt P02769). Kind of test: compounds binding labelled BSA control protein – biochemical, small-molecule microarray, Alexa647 label, 635/667 nm fluorescence, artefact control for SMM control protein annotation, profiling panel (AID 1118).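 Note: score merges 667 nm emission intensity and signal-to-noise per printed compound spot.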 To be noted: BSA-A647 binding, fluorescence 635 nm, higher = more signal.
Sequence of Albumin (Bos taurus) (P02769 whole entry, looked up): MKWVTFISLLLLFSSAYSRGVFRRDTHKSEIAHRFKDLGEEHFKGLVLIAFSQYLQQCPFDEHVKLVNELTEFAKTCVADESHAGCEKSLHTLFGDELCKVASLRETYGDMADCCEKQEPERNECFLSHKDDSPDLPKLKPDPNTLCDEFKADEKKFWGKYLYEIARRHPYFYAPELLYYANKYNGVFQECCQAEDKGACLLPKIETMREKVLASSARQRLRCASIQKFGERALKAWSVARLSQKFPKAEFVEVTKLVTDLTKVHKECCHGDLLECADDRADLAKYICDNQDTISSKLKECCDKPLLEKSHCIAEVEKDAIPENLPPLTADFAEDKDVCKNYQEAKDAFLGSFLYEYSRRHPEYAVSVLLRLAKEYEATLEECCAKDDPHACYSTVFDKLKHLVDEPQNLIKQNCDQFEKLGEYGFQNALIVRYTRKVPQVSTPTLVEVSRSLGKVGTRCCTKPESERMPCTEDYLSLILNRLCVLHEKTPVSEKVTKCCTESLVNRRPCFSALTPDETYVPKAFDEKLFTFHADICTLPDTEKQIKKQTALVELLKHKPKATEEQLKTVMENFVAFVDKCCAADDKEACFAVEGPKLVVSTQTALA
Test [12] can be described thus: probe aXIP binding to arrayed compounds – biochemical, NeuroSMM set, 635/667 nm fluorescence, primary screen (AID 1119).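 Note: probe is the protein aXip251-270 applied at 1 µg/mL to compound-printed slides; binding of probe to printed compounds measured as 667 nm fluorescence plus signal to noise.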 Conditions: small-molecule microarray, higher = more signal, called active from +8 up or from −8 down.
Test [13] is described as follows: probe aNOTCH3 binding on compound microarray – biochemical, small-molecule microarray, 635/667 nm fluorescence, primary screen (AID 1120).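 Note: probe is a biotin-tagged antibody raised against NOTCH3 rather than NOTCH3 protein; score merges spot fluorescence near 667 nm with spot signal to noise.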 Conditions: higher = more signal.
Test [14] can be described thus: probe aNOTCH2 binding on compound microarray – biochemical, small-molecule microarray, 635/667 nm fluorescence, primary screen (AID 1121).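 Note: score merges feature fluorescence read at 667 nm with its signal to noise.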 To be noted: higher = more signal.
In test [15] the target is Carbonic anhydrase 2 (Homo sapiens) (UniProt P00918). The test can be described thus: compounds binding carbonic anhydrase 2 – biochemical, small-molecule microarray, Alexa647-labelled CAII, profiling panel (AID 1122). Conditions: CAII-A647 binding fluorescence, higher = more signal.
The nature of test [16]: COS7 lysate on small-molecule microarray, probe aHis, 635 nm (AID 1123).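 Note: z-score combines 667nm fluorescence intensity with signal-to-noise per printed compound spot.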 Conditions: COS7 cell lysate, fluorescence, higher = more signal.
The nature of test [17]: probe aLAP1 signal on lysate-treated microarray – cell lysate, small-molecule microarray, COS7 lysate, primary screen (AID 1124).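 Note: lysate comes from COS7 cells expressing LAP1 and is applied at 0.3 µg/mL; score merges spot fluorescence near 667 nm with signal-to-noise over triplicate slides.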 Conditions: probe aLAP1, fluorescence, higher = more signal.
The test system of test [18] is Sam68 (KHDRBS1). The test can be described thus: compounds binding KHDRBS1 protein – biochemical, small-molecule microarray, 635 nm fluorescence, primary screen (AID 1125).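 Note: score merges 667 nm channel intensity with signal to noise over triplicate slides.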 To be noted: higher = more signal.
The subject of test [19] is Chordin-like protein 2 (CHRDL2). Kind of test: compounds binding chordin-like 2 – biochemical, small-molecule microarray, 635 nm fluorescence, primary screen (AID 1126).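 Note: printed compound slides probed with Chrdl2 protein at 4 µg/mL for 1 h at 4 C; score merges 667 nm emission intensity with signal to noise over three replicate slides.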 To be noted: fluorescence 635 nm, higher = more signal.
For test [20], the target named is Concanavalin-A (Canavalia ensiformis) (UniProt P02866). Kind of test: compounds binding concanavalin A lectin – biochemical, small-molecule microarray, Alexa647 label, 635 nm, artefact control for SMM control protein annotation, primary screen (AID 1127).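 Note: z combines 667 nm emission intensity with signal-to-noise across three replicate slides.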 Conditions: ConA-A647 binding fluorescence, higher = more signal.
Sequence of Concanavalin-A (Canavalia ensiformis) (P02866 whole entry, looked up): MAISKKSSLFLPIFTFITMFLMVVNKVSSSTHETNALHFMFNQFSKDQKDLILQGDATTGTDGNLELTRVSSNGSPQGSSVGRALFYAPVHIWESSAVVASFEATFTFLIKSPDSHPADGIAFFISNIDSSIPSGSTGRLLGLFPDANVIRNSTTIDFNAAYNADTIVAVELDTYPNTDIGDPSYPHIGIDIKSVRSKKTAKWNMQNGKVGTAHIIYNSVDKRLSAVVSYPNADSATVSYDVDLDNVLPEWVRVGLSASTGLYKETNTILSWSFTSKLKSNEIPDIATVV

Calls of active or inactive are those of the source.

Consider `COCC(=C=CC[C@H](O)c1ccccc1OCCO)CCO`, for which the composite z-score was 0.0008 in test [1]; -0.378 in test [3]; -0.0866 in test [4]; -0.037 in test [5]; -0.096 in test [6]; 0.0723 in test [7]. In addition, the composite z-score was 0.509 in test [8]; 1.34 in test [9]; 0.804 in test [10]; 0.003 in test [11]; -0.0048 in [13]; -0.0475 in test [14]. Besides, the composite z-score is 0.774 in [15]; 0.969 in [16]; 0.162 in test [17]; 0.853 in test [18]; -0.546 in test [19]; 0.298 in test [20]. In test [2], the z-score was -0.266. The composite Z-score in [12] is -0.325 (inactive).
For `O=C1C2C=CC(C(O)c3ccc4c(c3)OCO4)N(Nc3ccc([N+](=O)[O-])cc3)C2C(=O)N1c1ccccc1` (stereo not given), the composite z-score in [1] is 1.12; in test [3], 0.219; in test [4] it was -0.182; in test [5], -0.429; in test [6], -0.0445; in [7], -0.0968. For the same compound, the composite z-score in test [8] was -0.418; in [9] it was -0.181; in test [10], 0.177; in test [11], 0.854; in test [13], 0.0225; in [14], -0.104. Moreover, the composite z-score is 0.699 in [15]; 1.15 in test [16]; 0.345 in test [17]; 0.597 in test [18]; -0.0385 in test [19]; 0.813 in [20]. Also, the z-score in test [2] was -0.133. The composite Z-score in test [12] is -0.0054 (inactive).
On to `CN1C(=O)C2C=CC(C(O)c3c(F)cccc3Cl)N(NC(=O)OC(C)(C)C)C2C1=O` (stereo not given), for which the composite z-score is 1.3 in test [1]; -0.0662 in test [3]; 2.03 in test [4]; 0.498 in test [5]; 0.0718 in test [6]; -0.167 in test [7]. In addition, the composite z-score in test [8] was 1.46; in [9] it was 2.03; in test [10], 1.35; in [11], 0.972; in test [13], -0.0362; in test [14], 0.109. Besides, the composite z-score in [15] is 0.572; in test [16] it was 2.75; in [17], 0.67; in test [18], 1.22; in [19], -0.729; in test [20], 0.918. In test [2], the z-score is -0.28. Further, the composite Z-score in test [12] is 2.18 (inactive).
Consider `CCCCC(=C=CC[C@@H](O)c1ccc(CO)o1)CCO`, for which the composite z-score is 0.378 in [1]; 0.38 in test [3]; -0.111 in test [4]; -0.641 in test [5]; -0.0462 in test [6]; 0.365 in [7]. The composite z-score in test [8] is -0.158; in test [9], 0.148; in test [10], -0.168; in test [11] it was -0.276; in test [13], 0.0261; in test [14], -0.044. Besides, the composite z-score is 0.595 in [15]; -0.0845 in test [16]; 0.24 in [17]; 1.17 in test [18]; 0.29 in [19]; 0.119 in test [20]. In addition, in [2], the z-score is -0.379. In [12], the composite Z-score was -0.35 (inactive).
For `CCOC(=O)C1=CCC(c2ccc(F)cc2)N(S(=O)(=O)c2ccc(C)cc2)C1` (stereo not given), the composite z-score in [1] is 0.683; in test [3] it was 0.105; in test [4], 0.0017; in [5] it was 0.0535; in test [6], -0.184; in test [7], -0.167. Besides, the composite z-score in test [8] is -0.494; in test [9], 0.612; in test [10], 0.25; in test [11] it was 0.569; in [13], 0.0351; in test [14], -0.113. Further, the composite z-score is 0.397 in [15]; 0.75 in test [16]; 0.552 in [17]; 0.376 in test [18]; 0.563 in [19]; 0.221 in test [20]. Also, the z-score in test [2] is -1.81. Further, the composite Z-score in test [12] is -0.297 (inactive).
